LDHA block: LDHA (human) enzyme inhibition; P00338; purified LDHA, NADH/diaphorase-resazurin fluorescence; hits give low values; activity change, % (values are at about 110 or 230 µM); actives 0.15% (n = 480,000); AID 1347041; in the data active = activity change below about -30%; inconclusive = mostly about -25% to -30%;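 note: plate controls were DMSO wells for no effect and wells without enzyme for full effect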
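Human LDH5 at 2 nM final in Tris HCl pH 7.4 with 0.06 mM NADH and 0.2 mM pyruvate, reacted 5 minutes at room temperature. Remaining NADH coupled via diaphorase/resazurin; resorufin fluorescence read at 0 and 20 minutes, normalized to enzyme-free and DMSO wells.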
ATXN2 expr inh: inhibitors of ATXN2 expression; HEK-293 ATXN2-luciferase reporter, luminescence, 24 h; Potency, µM (highest dose often 57 µM), for inactives: at the top dose activity change, negative = inhibition, actives largely listed as inhibitors; actives 0.72% (n = 360,000); AID 1745845; note: potency is the fitted concentration of half-maximal effect; % is set by controls: 0 for no effect and ±100 for the full control effect; nearly all actives have a fitted effect of over 55% in size
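qHTS (up to 57 uM final) was run with 24 h compound exposure of reporter cells at 37 °C. Each well was multiplexed: SteadyGlo luminescence measured ATXN2-luciferase expression after a fluorogenic Gly-Phe-AFC viability readout (25 uM final).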
HepG2 viability: kills HepG2 cells in TGF-b inhibitor counter-screen | HepG2 CAGA-GFP viability, ATP luminescence, 18 h | Potency, µM (titrated, usually from 46.1 µM), without a hit: top-dose activity change, negative = cytotoxicity, most hits filed as cytotoxic | actives 0.76% (n = 410,000); note: potency is the fitted concentration of half-maximal effect
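CellTiter-Glo luminescence gave cytotoxicity after 18 hours at 37 degrees C. The cells were HepG2 CAGA-GFP in 1% FBS DMEM, stimulated with 500 pg/mL TGF-beta after compound addition. %Activity was normalised to no-cell wells (complete cell-killing) and DMSO (no toxicity), and curves were fitted and classified.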
IDH1 R132H inh: inhibitors of human mutant IDH1 R132H; O75874; IDH1-R132H enzyme, NADPH consumption, diaphorase/resazurin fluorescence; Potency, µM (series often up to 76.6 µM), for inactives: at the top dose activity change, negative = inhibition, most hits filed as inhibitors; actives 0.093% (n = 390,000); note: potency is the fitted concentration of half-maximal effect; % is set by controls: 0 for no effect and ±100 for the full control effect; nearly all actives have a fitted effect of over 65% in size
Target sequence (O75874 whole entry R132H, stated change not applied): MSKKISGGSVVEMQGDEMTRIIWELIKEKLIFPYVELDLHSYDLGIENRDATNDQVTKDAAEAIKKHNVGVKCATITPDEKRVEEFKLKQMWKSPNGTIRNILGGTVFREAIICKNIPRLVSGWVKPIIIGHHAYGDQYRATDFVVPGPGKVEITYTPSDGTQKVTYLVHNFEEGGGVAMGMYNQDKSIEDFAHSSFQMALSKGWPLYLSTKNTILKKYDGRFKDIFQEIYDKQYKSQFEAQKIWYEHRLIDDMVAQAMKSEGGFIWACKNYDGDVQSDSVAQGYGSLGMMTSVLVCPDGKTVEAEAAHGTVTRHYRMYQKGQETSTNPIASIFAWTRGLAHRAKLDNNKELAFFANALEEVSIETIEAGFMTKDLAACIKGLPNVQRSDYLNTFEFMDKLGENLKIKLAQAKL
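IDH1-R132H (0.5 ug/mL) preincubated 30 min with compound, then NADPH (0.016 mM) and alpha-KG (2 mM) added; 80 min at RT, pH 7.5. Remaining NADPH coupled via diaphorase/resazurin to fluorescence (540/590 nm); concentration-response curves normalized to no-enzyme control.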
TGFb SMAD3 inh: TGF-b pathway inhibition; HepG2 CAGA-GFP TGF-b/SMAD3 reporter, GFP fluorescence, 18 h; TGF-beta stimulated, 500 pg/mL final; Potency, µM (highest dose often 46.1 µM), for the others: top-dose activity, negative = inhibition, actives largely listed as inhibitors; actives 1.2% (n = 410,000); AID 588855; note: potency is the fitted concentration of half-maximal effect; % is set by controls: 0 for no effect and ±100 for the full control effect; nearly all actives have a fitted effect of over 65% in size
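Inhibition was scored as loss of TGF-beta-induced (500 pg/mL final, 18 hours, 37 degrees C) GFP in HEPG2 cells carrying a CAGA-GFP reporter, in DMEM with 1% FBS. Well GFP was summed per cell; Activity was normalised to unstimulated and stimulated DMSO wells, then concentration-response fitting.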
S2 tox: viability counter-screen for ATXN expression inhibitors. AID 651635. S2 cells (HEK-293 line with an ATXN2-luciferase reporter) viability, CellTiter-Fluor protease fluorescence, 24 h. actives 0.49% (n = 400,000). Potency, µM (highest dose often 56.7 µM), most hits filed as cytotoxic; note: potency is the fitted concentration of half-maximal effect; nearly all actives have a fitted effect of over 40% in size
* hit, by the source's call; i = inactive; ? = inconclusive; . = no result shown. This is a sample that favours compounds with a hit; in the whole collection about 2.2% have one here. Unless noted, calls come from the whole dose curve; as a rule, active = well fitted curve in the direction sought with a large enough effect; inconclusive = small, poorly fitted or top-dose-only effect, or another doubt; inactive = no such curve, though single readings can be large; an effect the other way counts as inactive or inconclusive.

SMILES	LDHA block	ATXN2 expr inh	HepG2 viability	IDH1 R132H inh	TGFb SMAD3 inh	S2 tox
CCOc1ccc(N(C(C)=O)C2C=CS(=O)(=O)C2)cc1 (centres undefined)	1	6%	10%	13%	-18%	i
CCOC(=O)c1ccc(NC(=O)CN2c3ccccc3S(=O)(=O)c3ccccc32)cc1	6	?	-1%	12%	11µM*	?
CCC(=O)NC(c1cc(Cl)c2cccnc2c1O)C1CC1 (centres undefined)	11	?	-23%	.	2µM*	?
CC(C)(C)C(=O)Cn1ncc(Cl)c(Cl)c1=O	-8	.	-9%	-4%	-1%	7.9µM*
Cc1cccc2nc(-c3ccccn3)c(Nc3ccc(F)cc3)n12	5	18µM*	-53%	-13%	?	.
CCCCN(CCCNC(=O)c1cc(Nc2cccc(SC)c2)nc2ccccc12)Cc1ccccc1	-6	.	13µM*	-3%	16µM*	.
COc1ccc(Nc2oc(COc3ccccc3F)nc2C#N)cc1	1	?	-27%	-1%	-2%	35µM*
COc1cc(C(C(=O)NC2CCCCC2)N(C(=O)c2snc(C(N)=O)c2N)c2ccc(C)cc2)ccc1O (centres undefined)	-9	-16%	1%	-24%	3%	i
O=C(Nc1nc(-c2ccccn2)cs1)Nc1ccc(F)cc1F	-1	14µM*	-4%	-13%	?	?
COc1ccc(N(Cc2ccccc2)C(=O)c2nc(SC)ncc2Cl)cc1	0	?	-30%	18%	13µM*	i
COc1cc(C=C2CCC/C(=C\c3ccc(O)c(OC)c3)C2=O)ccc1O	.	16µM*	.	.	.	28µM*
Cc1ccc(-c2noc(-c3ccccc3C(=O)NCc3ccco3)n2)cc1	-8	3%	-25%	10%	-18%	i
Cc1cccc(N2CCN(C(=O)C3CCN(S(=O)(=O)Cc4ccccc4)CC3)CC2)c1C	-7	10%	18µM*	-10%	?	i
COc1ccc2nc3sc(C(=O)N4CCN(C)CC4)cc3cc2c1	4	8%	8.9µM*	5%	-4%	i
Cc1sc(NC(=O)CN2CCN(c3ccccn3)CC2)c(C#N)c1C	2	1%	-11%	-3%	-6%	i
O=C(COC(=O)c1ccc(Cl)nc1)NC1CCCCCC1	-6	-1%	-3%	15%	2%	i
CC(=O)c1ccc(N=Nc2ccc(C)cc2)cc1	-7	-38%	-12%	1%	-4%	i
Cc1cc(NC(=O)CSc2nc(-c3ccc(Cl)cc3)cs2)no1	-3	-23%	-7%	0%	1%	i
CCOC(=O)N1CCN(S(=O)(=O)c2ccc(C(=O)N(CCCN(C)C)c3nc4ccc(Cl)cc4s3)cc2)CC1	-15	?	11µM*	0%	?	?
CCCn1c(NC(=O)c2cccc(S(=O)(=O)N3CCCC3)c2)nc2ccccc21	2	16µM*	-44%	0%	14µM*	?
Cc1ccc(C(=O)N/C(=C/c2cccnc2)C(=O)N2CCCCCC2)cc1	0	10%	3%	3%	12%	i
COc1ccc(N/C=C/C(=O)c2ccc(C)cc2)c([N+](=O)[O-])c1	2	51%	2%	-3%	9%	?
CCn1ncc(CN2CCN(C(=O)Nc3ccccc3C(=O)OC)CC2)c1C	0	-37%	-5%	-2%	2%	i
CN(C)c1cccc(C(=O)NNC(=O)c2cccc(Cl)c2)c1	9	.	.	.	.	.
COc1ccc(C)cc1-n1cnc2cc(C(=O)NC3CCCC3)ccc21	-5	-1%	-8%	8%	-3%	?
SMILES	LDHA block	ATXN2 expr inh	HepG2 viability	IDH1 R132H inh	TGFb SMAD3 inh	S2 tox
CCOc1cc(/C=N\NC(=O)c2ccc(NC(=O)C(C)(C)C)cc2)ccc1OC(=O)c1ccc(C)cc1	-9	-6%	-10%	3%	2%	i
CC1(C)C2CCC(C2)C1(C)NC(=O)CNCc1cccs1 (centres undefined)	-12	.	-4%	10%	-1%	i
CC(=O)NC(c1ccccc1)c1cc(Cl)c2cccnc2c1O (centres undefined)	5	7.9µM*	-17%	-1%	?	i
COc1ccc(-n2cc(CNCc3cccnc3)c(-c3cccc(F)c3)n2)cc1	-2	-1%	-47%	3%	2%	i
Cc1ccc2nc(N(CCCN(C)C)C(=O)c3ccc(S(=O)(=O)N4CCCCCC4)cc3)sc2c1	2	?	16µM*	0%	?	i
O=S1(=O)CCO[C@H]2CCCC[C@@H]2N1Cc1ccccc1Br	.	.	-3%	.	3%	.
CCCOc1ccc(/C=N/NC(=O)CN(c2ccc(OCC)cc2)S(C)(=O)=O)cc1	-2	0%	-30%	8%	?	i
CCOC(=O)c1ccc(N2C(=O)c3n[nH]c(C)c3C2c2ccc(C(C)C)cc2)cc1 (centres undefined)	-4	-12%	-1%	-9%	?	i
CCOC(=O)[C@H]1O[C@@H]1C(=O)N[C@@H](CC(C)C)C(=O)NCCC(C)C	-14	0%	-35%	8%	?	3.2µM*
O=S(=O)(O)C(c1ccccc1)C1(O)CCCCC1 (centres undefined)	-11	6%	3%	5%	0%	i
CC(=O)NC(c1ccc(N(C)C)cc1)c1cc(Cl)c2cccnc2c1O (centres undefined)	12	.	-15%	-10%	?	i
COc1ccc(CNC(=O)[C@@H]2CC=C[C@@H]3CCN(Cc4ccc(OC)c(OC)c4)C(=O)[C@@H]32)cc1	.	.	-41%	.	3%	.
CC(C)(C)OC(=O)N1CCC(CC2CC(c3ccccc3)=NO2)(C(=O)NCc2ccccc2)CC1 (centres undefined)	-8	-9%	-15%	-12%	?	?
CS(=O)(=O)C1=NSC2=NC(=O)/C(=C\c3cccn3-c3ccc(Cl)cc3)C(=N)N21	-109*	6%	4%	-4%	6%	i
CCc1nc(N2CCN(C(=O)c3ccco3)CC2)c2c3c(sc2n1)CCCC3	1	-32%	-20%	-5%	0%	?
Fc1ccc(-n2nnnc2-c2ccccc2Cl)cc1	-1	0%	-10%	-3%	1%	i
CCc1c(C)nc2cc(-c3ccc(OC)c(OC)c3)nn2c1N1CCCC1	1	?	-93%	4%	22µM*	?
CCC(Sc1nc(=O)cc(N)n1-c1cccc(C)c1)C(=O)Nc1cc(C)on1 (centres undefined)	3	-7%	-7%	5%	3.5µM*	i
CCOC(=O)c1cc(-c2ccccc2)n(CCCC(=O)Nc2ccc(C)cc2C)c1C	-2	.	-26%	-15%	0%	.

Source: PubChem BioAssay (National Center for Advancing Translational Sciences (NCATS))
